Results on seven compounds are retold here after PubChem BioAssay (NCATS).

SMILES strings stand for the structures. Inconclusive results are not listed. Activity calls are given as the source filed them. Unless noted, calls follow the shape of the dose curve; as a rule, active = well fitted curve in the direction sought with a large enough effect; inconclusive = small, poorly fitted or top-dose-only effect, or another doubt; inactive = no such curve, though single readings can be large; an effect the other way counts as inactive or inconclusive.

Experiment [1] addresses Lysosomal acid glucosylceramidase (Homo sapiens) (UniProt P04062). The experiment can be described thus: Glucocerebrosidase-p2 (AID 348; in the data active = potency below about 10 µM; also: potency is read from the fitted curve at half-maximal effect). Conditions: purified GBA, blue fluorogenic substrate, 40 min. The method, boiled down: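 Normal human glucocerebrosidase (0.2 nM) with blue fluorogenic substrate (80 uM final) in citrate/phosphate pH 5.9 with 10mM sodium taurocholate, 0.01% tween-20; 40 min RT, NaOH/glycine stop; fluorescence Ex 365/Em 440; AC50 from a titration from 0.6 nM upwards.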

For experiment [2], the target named is Glucocorticoid receptor (Homo sapiens) (UniProt P04150). The experiment can be described thus: GR-GFP Redistribution (AID 450;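 active = compounds whose dose series gives a full or clear partial fitted curve of increased nuclear translocation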; also: potency is read from the fitted curve at half-maximal effect). Conditions: U2OS GR-GFP nuclear translocation, laser cytometry, 2 h.
Glucocorticoid receptor (Homo sapiens), sequence (P04150 whole entry, looked up): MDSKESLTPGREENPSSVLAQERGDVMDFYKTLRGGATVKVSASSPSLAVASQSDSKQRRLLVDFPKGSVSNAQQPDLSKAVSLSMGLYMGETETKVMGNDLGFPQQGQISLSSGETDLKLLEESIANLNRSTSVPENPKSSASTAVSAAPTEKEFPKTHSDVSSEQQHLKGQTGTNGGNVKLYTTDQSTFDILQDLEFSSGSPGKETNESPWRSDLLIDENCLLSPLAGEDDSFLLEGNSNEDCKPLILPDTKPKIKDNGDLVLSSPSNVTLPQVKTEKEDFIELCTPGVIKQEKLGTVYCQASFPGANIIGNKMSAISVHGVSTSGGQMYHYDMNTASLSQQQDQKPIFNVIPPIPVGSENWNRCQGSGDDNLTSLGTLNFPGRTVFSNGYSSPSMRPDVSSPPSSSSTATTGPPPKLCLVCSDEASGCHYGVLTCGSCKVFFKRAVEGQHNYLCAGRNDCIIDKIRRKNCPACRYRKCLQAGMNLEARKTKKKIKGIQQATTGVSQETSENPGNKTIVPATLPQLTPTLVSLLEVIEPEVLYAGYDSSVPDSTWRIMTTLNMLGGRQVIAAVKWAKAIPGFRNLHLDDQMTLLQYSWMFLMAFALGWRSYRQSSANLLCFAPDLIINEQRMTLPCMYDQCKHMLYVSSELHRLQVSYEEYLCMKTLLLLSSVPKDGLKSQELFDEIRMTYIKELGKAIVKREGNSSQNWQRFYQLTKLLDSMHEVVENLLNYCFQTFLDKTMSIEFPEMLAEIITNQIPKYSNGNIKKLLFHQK
The target is the same in experiment [3]. The experiment can be described thus: GR-EFC Redistribution (AID 451; calls by dose curve; also: potency is read from the fitted curve at half-maximal effect). Conditions: CHO-K1 GR-EFC translocation, beta-gal luminescence, 2 h. In short, it runs like this:
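CHO-K1 cells expressing nuclear EA and GR-ED fragments of b-gal; compounds titrated up to 46 uM final, 2 h at 37 C. GR nuclear translocation read as complemented b-gal luminescence after 1 h RT detection.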

The target in experiment [4] is Mitogen-activated protein kinase 10 (Mus musculus) (UniProt Q61831). Kind of experiment: JNK3 AlphaScreen Assay (AID 530; active = well fitted curve in either direction with a large enough effect, not every such curve was filed as active;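 also: kinase came from lysate of stimulated human HepG2 cells; signal reports phosphorylation of biotinylated GST-cJun 1-79 at Ser73 with 10 µM ATP; % is scaled to controls: 0 for no effect and ±100 for the full control effect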). In short, it runs like this:
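Activity was read by AlphaScreen after JNK3-containing HepG2 lysate (cytokine pre-activated) phosphorylated biotinylated GST-cJun with 10 uM ATP at room temperature. Phospho-Ser73 cJun antibody with Protein-A acceptor beads provided detection.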
(In general: Bead proximity is the source of the signal in Alpha formats.)

Experiment [5] can be described thus: qHTS Assay for Lipid Storage Modulators (AID 1519; calls by dose curve). Conditions: Drosophila S3 cells, BODIPY lipid droplet/cell ratio, laser cytometry, cells loaded with oleic acid; for activity change, negative = inhibition: at 57.5 µM (top of the series). In short, it runs like this: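 Cells seeded at 5,000 per well were treated with compounds over a concentration series and loaded with oleic acid (400 uM, as added). Lipid droplet fluorescence (488 nm excitation, 500-530 nm channel) was read by laser-scanning cytometry and normalized to 20 uM Triacsin C.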
In general terms: In qHTS, concentration-response curves come from the screen itself.

A short description of experiment [6]: Primary qHTS for small molecule stabilizers of the endoplasmic reticulum resident proteome: Secreted ER Calcium Modulated Protein (SERCaMP) assay (AID 1508630). Also: % is scaled to controls: 0 for no effect and ±100 for the full control effect. The method, boiled down: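 The SH-SY5Y reporter protocol was run at 3 concentrations up to 38.3 uM (primary) or 11 concentrations (follow-up): 16 h compound, 100 nM thapsigargin for 4 h, then extracellular luciferase luminescence.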

A short description of experiment [7]: AP1 Signaling Pathway (AID 357; active = well fitted curve in either direction with a large enough effect, not every such curve was filed as active; also: % is scaled to controls: 0 for no effect and ±100 for the full control effect). The conditions noted are these: ME-180 AP-1-bla reporter, EGF-induced, beta-lactamase ratio, 5 h; at 7.69 µM (top of the series) unless noted. In short, it runs like this: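 Cells are seeded overnight, exposed to compound titrations and an EC50 level of EGF for 5 hours at 37 °C, then loaded with CCF4 dye for 2.5 hours. Beta-lactamase activity under the AP-1 element is read as a blue/green ratio.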

Experiment [8] has as its target Cytochrome P450 1A2 (Homo sapiens) (UniProt P05177). The experiment can be described thus: p450-cyp1a2 (AID 410; calls by dose curve; also: potency is read from the fitted curve at half-maximal effect). The method, boiled down: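 O-Demethylation of luciferin 6' methyl ether by human CYP1A2 is monitored as luciferase luminescence. Substrate sits at Km (100uM); enzyme is 20nM. Values are scaled to 57 uM furafylline as maximal inhibition.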
Experiment [9] can be described thus: Stat Signaling Pathway (AID 446; active = well fitted curve in either direction with a large enough effect, not every such curve was filed as active;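 also: ME-180 cervical cancer cells given 40 pM IL-6 alongside compound; SIE-controlled beta-lactamase reporter measured as 460/530 nm FRET emission ratio; % is scaled to controls: 0 for no effect and ±100 for the full control effect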). Conditions: ME-180 (cervical carcinoma) SIE beta-lactamase reporter, IL-6 stimulated, 5 h; at 7.69 µM (top of the series) unless noted. In short, it runs like this:
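Overnight-plated ME-180 cells bearing a STAT Inducible Element beta-lactamase reporter; 5 h co-exposure to compound and 40 pM IL-6; values normalized to 300 pM IL-6 and 125 nM JAK inhibitor controls.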

Experiment [10] concerns the target 3',5'-cyclic-AMP phosphodiesterase 4B (Homo sapiens) (UniProt Q07343). Kind of experiment: qHTS Assay for Inhibitors of PDE-IV (AID 607; active = well fitted activation curve with a large enough effect in the main read-out, with a control signal flat, not every such curve was filed as active; also: % of control where 0% means no effect). In short, it runs like this: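 Live HEK293 cells with a modified cyclic nucleotide-gated (CNG) channel report intracellular cAMP via membrane-potential dye fluorescence (ex 535/em 590 nm). Endogenous PDE-IV was targeted. Compounds were tested at up to 22.9 uM final; RO 20-1724 100 uM served as control.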

Experiment [11] can be described thus: NFAT Signaling Pathway (AID 444; active = well fitted curve in either direction with a large enough effect, not every such curve was filed as active). Conditions: Jurkat NFAT-bla M1, carbachol, beta-lactamase ratio, 5 h; at 7.69 µM (top of the series) unless noted. In short, it runs like this: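 Jurkat cells with NFAT-driven β-lactamase reporter and co-expressed M1 receptor, stimulated with carbachol (final 1 uM, ~EC50), compound titration, 5 h at 37 °C. CCF4 loaded 1 h at RT; 460/530 nm ratio gave %activity and AC50.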

Experiment [12] can be described thus: Confirmation and Secondary Assay for Modulators of Hemoglobin Beta Chain Splicing at IVS2 705 locus (AID 930).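 Also: HeLa cells stably expressing the EGFP-705 splicing reporter; GFP fluorescence per well restored by corrected splicing of the IVS2-705 intron in EGFP; % of control where 0% means no effect.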 The method, boiled down: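 Fluorescence gain (488 nm laser, 500-520 nm PMT) reflects restored correct splicing of a mutant IVS2-705 intron inside EGFP in stably transfected HeLa cells after 2-day compound treatment.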
The target in experiment [13] is Cytochrome P450 3A4 (Homo sapiens) (UniProt P08684). The experiment can be described thus: qHTS Assay for Inhibitors and Substrates of Cytochrome P450 3A4 (AID 884). Also: potency is read from the fitted curve at half-maximal effect; nearly all actives have a fitted effect of over 50% in size. In short, it runs like this:
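Luminescent readout of luciferin produced by CYP3A4 (20 nM) dealkylation of Luciferin-PPXE, 25 uM (its KM). NADPH-driven reaction ran 60 min at RT after 10 min compound preincubation; data scaled to 57 uM ketoconazole as 100% inhibition.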

Experiment [14] shares this target. The experiment can be described thus: qHTS Assay for Activators of Cytochrome P450 3A4 (AID 885). Also: nearly all actives have a fitted effect of over 65% in size. In short, it runs like this: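 Using 20nM recombinant human CYP3A4 in potassium phosphate (200mM), substrate Luciferin-PPXE at 25uM, luminescent luciferin detection followed a 60-min RT NADPH reaction; data scaled to 57 uM ketoconazole.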
In experiment [15] the target is Ubiquitin carboxyl-terminal hydrolase 1 (Homo sapiens) (UniProt O94782). Kind of experiment: Inhibitors of USP1/UAF1: Pilot qHTS (AID 504865).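 Also: rhodamine fluorescence freed from ubiquitin-rhodamine substrate followed over time; top concentration of the series differs between compounds; % is scaled to controls: 0 for no effect and ±100 for the full control effect; nearly all actives have a fitted effect of over 35% in size.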 In short, it runs like this: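 Enzyme-free wells gave the negative control, while test wells held 1nM USP1/UAF1 preincubated with compound for 15 min at room temperature. Ub-Rho at 150nM final started the reaction, and fluorescence at 480/540 nm was recorded kinetically.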
Ubiquitin carboxyl-terminal hydrolase 1 (Homo sapiens), sequence (O94782 whole entry, looked up): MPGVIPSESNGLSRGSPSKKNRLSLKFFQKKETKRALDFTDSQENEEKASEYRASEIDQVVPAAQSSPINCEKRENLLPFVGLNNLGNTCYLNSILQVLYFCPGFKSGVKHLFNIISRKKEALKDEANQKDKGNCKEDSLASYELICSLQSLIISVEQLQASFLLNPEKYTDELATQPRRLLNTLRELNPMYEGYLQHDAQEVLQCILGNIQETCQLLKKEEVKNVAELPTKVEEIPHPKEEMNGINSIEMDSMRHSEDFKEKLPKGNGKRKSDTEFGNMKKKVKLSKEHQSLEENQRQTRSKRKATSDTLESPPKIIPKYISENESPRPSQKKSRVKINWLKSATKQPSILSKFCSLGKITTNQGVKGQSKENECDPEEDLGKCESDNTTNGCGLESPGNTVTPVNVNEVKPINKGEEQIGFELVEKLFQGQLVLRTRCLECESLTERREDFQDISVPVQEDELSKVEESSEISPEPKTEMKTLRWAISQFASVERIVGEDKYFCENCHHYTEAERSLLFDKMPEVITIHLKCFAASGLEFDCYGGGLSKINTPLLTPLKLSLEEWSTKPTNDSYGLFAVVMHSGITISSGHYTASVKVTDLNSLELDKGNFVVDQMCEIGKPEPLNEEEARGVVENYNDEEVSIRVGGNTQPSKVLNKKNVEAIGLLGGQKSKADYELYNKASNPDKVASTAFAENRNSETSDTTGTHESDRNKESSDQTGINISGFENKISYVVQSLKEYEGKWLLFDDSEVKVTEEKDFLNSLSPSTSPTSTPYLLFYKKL

Experiment [16] concerns the target Dual specificity protein kinase CLK4 (Homo sapiens) (UniProt Q9HAZ1). The experiment can be described thus: qHTS Assay for Inhibitors of CDC-like Kinase 4 (ADP-FP Assay) (AID 1795).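 Also: recombinant human CLK4 phosphorylating RS repeat peptide at 1 µM ATP; % is scaled to controls: 0 for no effect and ±100 for the full control effect; nearly all actives have a fitted effect of over 60% in size.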 The method, boiled down:
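Kinase activity was followed as ADP output, converted from fluorescence polarization with a calibration curve. Reactions ran one hour at low ATP (1 uM) with RS peptide substrate.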

Experiment [17] addresses Rap guanine nucleotide exchange factor 3 (Homo sapiens) (UniProt O95398). Kind of experiment: Confirmatory qHTS for antagonist of cAMP-regulated guanine nucleotide exchange factor 3 (EPAC1) (AID 1645880).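 Also: plate controls were DMSO only for no effect and full effect of the ATA control for full effect; nearly all actives have a fitted effect of over 55% in size.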 The method, boiled down:
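Released BODIPY-GDP fluoresces less than Rap1-bound BODIPY-GDP; the signal is followed at 480/540 nm at 5-min intervals over 30 min, after 5 min at room temperature. Reactions contain 100 nM EPAC1, 250 nM RAP1B-BODIPY-GDP and 50 uM GDP; results are normalized to ATA and DMSO.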

Experiment [18] shares this target. The experiment can be described thus: Confirmatory qHTS for agonist of cAMP-regulated guanine nucleotide exchange factor 3 (EPAC1) (AID 1645881).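 Also: EPAC1 catalysed release of BODIPY-GDP from Rap1B seen as fluorescence loss; nearly all actives have a fitted effect of over 75% in size.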
In experiment [19] the target is Rap guanine nucleotide exchange factor 4 (Homo sapiens) (UniProt Q8WZA2). Kind of experiment: Confirmatory qHTS for agonist of cAMP-regulated guanine nucleotide exchange factor 4 (EPAC2) (AID 1645884).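 Also: nucleotide exchange releases bodipy-GDP from Rap1 and this lowers its fluorescence; % is scaled to controls: 0 for no effect and ±100 for the full control effect; nearly all actives have a fitted effect of over 65% in size.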
Rap guanine nucleotide exchange factor 4 (Homo sapiens), sequence (Q8WZA2 whole entry, looked up): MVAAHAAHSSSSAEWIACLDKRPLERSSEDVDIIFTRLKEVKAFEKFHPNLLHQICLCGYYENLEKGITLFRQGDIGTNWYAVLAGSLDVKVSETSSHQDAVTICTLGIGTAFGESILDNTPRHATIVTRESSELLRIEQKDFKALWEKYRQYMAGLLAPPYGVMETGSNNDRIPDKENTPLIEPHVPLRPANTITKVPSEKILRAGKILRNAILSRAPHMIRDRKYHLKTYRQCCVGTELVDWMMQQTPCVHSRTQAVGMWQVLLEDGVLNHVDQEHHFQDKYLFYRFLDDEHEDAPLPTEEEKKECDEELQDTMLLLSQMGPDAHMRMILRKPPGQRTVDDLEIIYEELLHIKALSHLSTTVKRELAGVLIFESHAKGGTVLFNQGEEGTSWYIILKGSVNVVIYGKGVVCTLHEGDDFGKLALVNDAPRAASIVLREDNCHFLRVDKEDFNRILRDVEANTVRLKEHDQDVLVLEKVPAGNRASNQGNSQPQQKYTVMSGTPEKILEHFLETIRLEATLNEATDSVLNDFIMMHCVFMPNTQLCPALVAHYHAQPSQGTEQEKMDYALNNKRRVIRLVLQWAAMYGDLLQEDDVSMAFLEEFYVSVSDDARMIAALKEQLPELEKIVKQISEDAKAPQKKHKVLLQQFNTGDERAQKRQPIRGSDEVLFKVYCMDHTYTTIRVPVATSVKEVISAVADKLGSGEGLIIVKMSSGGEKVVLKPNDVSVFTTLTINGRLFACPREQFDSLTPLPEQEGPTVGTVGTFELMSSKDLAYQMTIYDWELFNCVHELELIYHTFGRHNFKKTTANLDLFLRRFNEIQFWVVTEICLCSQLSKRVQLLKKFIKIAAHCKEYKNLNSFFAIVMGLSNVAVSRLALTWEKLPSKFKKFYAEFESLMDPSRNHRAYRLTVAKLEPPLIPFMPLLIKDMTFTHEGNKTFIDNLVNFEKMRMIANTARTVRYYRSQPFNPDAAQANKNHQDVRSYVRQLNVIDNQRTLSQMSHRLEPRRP
Experiment [20] shares this target. The experiment can be described thus: Confirmatory qHTS for antagonist of cAMP-regulated guanine nucleotide exchange factor 4 (EPAC2) (AID 1645885). Also: % is scaled to controls: 0 for no effect and ±100 for the full control effect; nearly all actives have a fitted effect of over 25% in size.
Where [21] appears, read: measured here: cell count channel max response.
Where [22] appears, read: measured here: lipid channel max response.

Cytochrome P450 1A2 (Homo sapiens), sequence (P05177 whole entry, looked up): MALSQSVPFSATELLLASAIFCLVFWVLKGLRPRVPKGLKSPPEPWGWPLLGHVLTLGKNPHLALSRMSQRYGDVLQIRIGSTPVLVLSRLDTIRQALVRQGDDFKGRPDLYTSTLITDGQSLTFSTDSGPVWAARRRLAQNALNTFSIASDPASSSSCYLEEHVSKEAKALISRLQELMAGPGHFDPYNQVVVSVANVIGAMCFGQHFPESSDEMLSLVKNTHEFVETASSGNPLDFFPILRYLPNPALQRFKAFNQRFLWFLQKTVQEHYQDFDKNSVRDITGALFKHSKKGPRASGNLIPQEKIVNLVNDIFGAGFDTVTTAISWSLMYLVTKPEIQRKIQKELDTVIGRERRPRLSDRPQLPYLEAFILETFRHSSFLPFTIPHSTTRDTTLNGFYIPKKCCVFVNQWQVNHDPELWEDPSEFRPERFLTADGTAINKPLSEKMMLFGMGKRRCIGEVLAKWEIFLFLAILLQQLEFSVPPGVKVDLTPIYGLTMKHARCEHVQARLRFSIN
3',5'-cyclic-AMP phosphodiesterase 4B (Homo sapiens), sequence (Q07343 whole entry, looked up): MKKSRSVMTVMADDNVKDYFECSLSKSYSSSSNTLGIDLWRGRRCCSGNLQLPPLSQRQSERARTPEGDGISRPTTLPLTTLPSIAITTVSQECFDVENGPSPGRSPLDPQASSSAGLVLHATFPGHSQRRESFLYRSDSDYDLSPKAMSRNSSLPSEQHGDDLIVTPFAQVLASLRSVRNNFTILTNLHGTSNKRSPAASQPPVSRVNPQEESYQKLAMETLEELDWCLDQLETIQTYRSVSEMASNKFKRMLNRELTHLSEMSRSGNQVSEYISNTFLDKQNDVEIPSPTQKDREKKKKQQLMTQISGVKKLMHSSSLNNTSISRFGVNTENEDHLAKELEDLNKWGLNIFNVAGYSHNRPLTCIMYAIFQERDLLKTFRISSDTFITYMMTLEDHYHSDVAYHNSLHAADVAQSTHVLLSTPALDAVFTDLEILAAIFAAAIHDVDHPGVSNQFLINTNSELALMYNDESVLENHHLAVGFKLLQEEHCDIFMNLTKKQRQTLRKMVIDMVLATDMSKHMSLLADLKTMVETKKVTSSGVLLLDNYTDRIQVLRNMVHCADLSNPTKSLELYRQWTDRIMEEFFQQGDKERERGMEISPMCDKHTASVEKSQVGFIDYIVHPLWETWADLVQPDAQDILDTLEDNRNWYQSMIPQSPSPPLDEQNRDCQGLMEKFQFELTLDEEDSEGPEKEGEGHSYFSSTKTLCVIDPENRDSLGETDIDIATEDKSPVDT
Cytochrome P450 3A4 (Homo sapiens), sequence (P08684 whole entry, looked up): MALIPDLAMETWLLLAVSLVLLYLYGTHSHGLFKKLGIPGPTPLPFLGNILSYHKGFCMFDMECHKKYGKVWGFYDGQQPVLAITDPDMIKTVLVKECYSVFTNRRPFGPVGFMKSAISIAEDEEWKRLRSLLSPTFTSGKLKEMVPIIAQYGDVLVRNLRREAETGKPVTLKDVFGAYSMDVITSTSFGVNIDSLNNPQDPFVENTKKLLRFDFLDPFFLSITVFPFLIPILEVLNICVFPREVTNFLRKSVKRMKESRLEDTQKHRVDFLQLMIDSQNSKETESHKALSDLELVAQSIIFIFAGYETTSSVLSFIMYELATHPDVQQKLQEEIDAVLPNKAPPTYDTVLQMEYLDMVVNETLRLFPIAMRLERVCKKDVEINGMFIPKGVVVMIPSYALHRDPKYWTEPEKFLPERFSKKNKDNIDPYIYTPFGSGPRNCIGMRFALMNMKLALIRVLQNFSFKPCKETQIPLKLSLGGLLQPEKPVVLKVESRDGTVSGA
Lysosomal acid glucosylceramidase (Homo sapiens), sequence (P04062 whole entry, looked up): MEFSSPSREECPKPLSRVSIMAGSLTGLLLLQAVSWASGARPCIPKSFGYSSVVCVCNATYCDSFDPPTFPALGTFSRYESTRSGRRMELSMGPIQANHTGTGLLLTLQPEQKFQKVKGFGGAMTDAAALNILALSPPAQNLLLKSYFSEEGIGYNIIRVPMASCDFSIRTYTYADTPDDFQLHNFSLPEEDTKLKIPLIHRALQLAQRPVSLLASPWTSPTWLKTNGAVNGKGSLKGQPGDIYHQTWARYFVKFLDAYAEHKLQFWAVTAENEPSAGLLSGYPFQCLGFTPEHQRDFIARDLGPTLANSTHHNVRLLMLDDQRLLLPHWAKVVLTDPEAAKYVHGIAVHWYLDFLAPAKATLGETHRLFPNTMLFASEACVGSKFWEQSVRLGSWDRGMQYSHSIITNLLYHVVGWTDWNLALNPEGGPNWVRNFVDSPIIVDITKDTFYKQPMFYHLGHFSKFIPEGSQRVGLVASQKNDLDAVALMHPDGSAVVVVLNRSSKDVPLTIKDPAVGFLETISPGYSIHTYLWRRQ

Regarding `O=c1c(-c2ccc(F)cc2)nc2cnc(N3CCOCC3)nc2n1-c1ccccc1`, the results for the Potency in [1], in experiment [2] and in [3] were > 11.4 µM (inactive), > 9.22 µM (inactive) and > 46 µM (inactive), respectively. For the same compound, in experiment [4], the Potency entry is “inactive”. In addition, in [5], the activity change, negative = inhibition was -4.64% (inactive). The max response came to 7.89% in experiment [5] (setting [21]) and 5.39% in [5] (setting [22]). Moreover, the result in [6] was inactive.

On to `Cc1noc(C)c1C(=O)N1CCC2(CCCN(C(=O)Nc3ccccc3)C2)CC1`, for which the figures for the activity change, negative = inhibition in experiment [7] and in experiment [5] were -21% (inactive) and 2.45% (inactive), respectively. Moreover, the Potency is 12.6 µM (active) in experiment [8] and > 46 µM (inactive) in experiment [3]. In [9], the activity, negative = inhibition was -8.55% (inactive). Further, the Potency result in [4] and in experiment [10] was “inactive” in each case. For the same compound, the max response is 20.4% in experiment [5] (setting [21]) and 27.5% in [5] (setting [22]). The result in experiment [6] was inactive.

As for `Cn1cc(C(F)(F)F)nc1-c1ccc(OC[C@@H](O)CNCCOc2ccc(O)c(C(N)=O)c2)cc1`, the results for the activity change, negative = inhibition in experiment [7], in experiment [11] and in [5] were -8.84% [at 38 µM] (inactive), -4.88% [at 38 µM] (inactive) and 1.54% (inactive), respectively. Moreover, the Potency in [2] and in experiment [3] was > 46 µM (inactive) each time. Further, the Potency result in experiment [4] and in experiment [10] was “inactive” throughout. The results for the max response in experiment [5] (setting [21]) and in experiment [5] (setting [22]) were -4.45% and -2.61%, respectively. The result in experiment [6] was inactive.

For the compound `COc1ccc(CNc2nc(-c3ccoc3)nc3ccccc23)c(OC)c1`, the activity change, negative = inhibition is -10.8% (inactive) in experiment [7], -8.73% (inactive) in experiment [11] and 11% (inactive) in [5]. Moreover, the activity, negative = inhibition in [9] was 6.96% (inactive). For the same compound, the Potency in experiment [2] and in experiment [3] was > 46 µM (inactive) each time. For the same compound, the Potency result in experiment [4] and in [10] was “inactive” each time. In addition, the compound was called inactive in [12] and in experiment [6]. For the same compound, the results for the max response in experiment [5] (setting [21]) and in experiment [5] (setting [22]) were -6.93% and 2.43%, respectively.

For the compound `COc1ccc(Oc2ncc3nc(-c4ccc(F)cc4)c(=O)n(C)c3n2)cc1`, the Potency was 2 µM (active) in [8], > 9.22 µM (inactive) in [2], > 46 µM (inactive) in experiment [3] and 3.98 µM (active) in [13]. Besides, the figures for the activity change, negative = inhibition in experiment [11] and in experiment [5] were -22.3% (inactive) and 4.46% (inactive), respectively. For the same compound, the activity, negative = inhibition in experiment [9] is 12.3% (inactive). Further, the Potency result in experiment [4], in experiment [10] and in experiment [14] was “inactive” in each case. Further, the max response was 18% in [5] (setting [21]) and 24.3% in experiment [5] (setting [22]). Moreover, the outcome in experiment [6] was inactive.

On to `CS(=O)(=O)Nc1cccc(-c2ccc3ncnc(NCc4cccnc4)c3c2)c1`, for which the Potency in [8] is 0.316 µM (active); in experiment [2] it was > 46 µM (inactive); in [3] it was > 46 µM (inactive); in [13] it was 0.398 µM (active). Moreover, the activity, negative = inhibition in experiment [9] was -6% (inactive). The Potency result in experiment [4], in experiment [10], in experiment [14] and in experiment [15] was “inactive” in each case. Also, the result in [12] and in experiment [6] was inactive. Moreover, the activity change, negative = inhibition in experiment [5] is 10.4% (inactive). In addition, the max response in [5] (setting [21]) was determined as 2.04%; in [5] (setting [22]), 13.1%.

In the case of `COc1ccc(CNc2ncnc3ccc(-c4c(C)noc4C)cc23)c(OC)c1`, the Potency is > 11.4 µM (inactive) in experiment [1]; 15.8 µM (active) in experiment [8]; > 46 µM (inactive) in experiment [2]; > 46 µM (inactive) in experiment [3]; 3.16 µM (active) in experiment [13]. Further, the Potency result in [4], in experiment [14], in experiment [16], in experiment [15], in [17] and in experiment [18] was “inactive” each time. Also, the Potency entry in experiment [19] and in experiment [20] was “inactive” each time. For the same compound, in experiment [6], the result was inactive.
